The campaign covered roughly 4,400 compounds. About 390 (8.9%) showed an effect of 50% or more. The full list was thinned out, with strong results kept by preference.
The molecules below were run on Trypanosoma brucei (assay: DNDI: Inhibition of Human African Trypanosomiasis, SBRI 427, in vitro at 2 ug.mL-1).
Format: functional

Row | Compound | % inhibition [%]
1 | Cc1ccc(/C(=N/O)N(C)c2ccccc2)c(OCc2ccccc2F)n1 | -4
2 | C=CCc1ccc(Oc2cc(/C(=N/O)NCc3cccnc3)ccn2)c(OC)c1 | 3
3 | Cc1ccc(/C(=N/O)NC2CCC2)c(Oc2ccc3oc4ccccc4c3c2)n1 | 101
4 | CC(C)CN/C(=N\O)c1cccnc1Oc1ccccc1 | 17
5 | Clc1cccc(N2CCN(Cc3coc(-c4ccco4)n3)CC2)c1 | 10
6 | Brc1ccccc1-c1nc(CNCc2ccccc2)co1 | 11
7 | COc1ccc(CN/C(=N\O)c2ccc(Oc3cccc(F)c3)nc2)cc1 | -3
8 | O/N=C(\NCc1c(F)cccc1F)c1ccnc(Oc2cccc3c2CCCC3)c1 | 37
9 | Cc1ccc(/C(=N/O)NCC2CCCCC2)c(Oc2c(F)c(F)cc(F)c2F)n1 | 12
10 | COCCN(CCOC)Cc1coc(-c2ccc(Cl)cc2Cl)n1 | 6
11 | Cc1ccc(/C(=N/O)NCCN2CCCC2)c(OCc2cccc(F)c2)n1 | -12
12 | COc1ccc(Oc2nc(C)ccc2/C(=N/O)N(C)c2ccccc2)cc1 | -6
13 | Cc1cc(Oc2ccc(/C(=N/O)N3CCCC3C)cn2)cc(C(C)C)c1 (stereo unspecified) | 93
14 | O/N=C(\NC1CCc2ccccc21)c1cccnc1Oc1ccc(F)cc1Cl (stereo unspecified) | 9
15 | CCOc1ccc(-c2nc(CNC3CC(C)CC(C)(C)C3)co2)cc1 (stereo unspecified) | 99
16 | CCc1ccc(Oc2ncccc2/C(=N/O)NCCOC)cc1 | 86
17 | COc1ccc(-c2nc(CN3C(C)C=CC3C)co2)cc1 (stereo unspecified) | 1
18 | CN(/C(=N\O)c1cccnc1Oc1ccc(F)cc1Cl)C1CCCCC1 | 7
19 | Cc1ccc(C)c(N2CCN(Cc3coc(-c4ccc(F)cc4)n3)CC2)c1 | -12
20 | CCCCN(CCC#N)Cc1coc(-c2ccccc2C)n1 | -4
21 | COC(=O)C1CCN(/C(=N\O)c2cccnc2OCc2ccccc2)CC1 | 61
22 | O/N=C(/c1ccc(Oc2cccc3c2CCCC3)nc1)N1CCN(c2ccccc2)CC1 | 9

Row | Compound | % inhibition [%]
23 | Cc1cc(C)cc(CN/C(=N\O)c2ccc(Oc3cc(C)cc(C(C)C)c3)nc2)c1 | 19
24 | CCC1CCCCN1Cc1coc(-c2ccccc2Cl)n1 (stereo unspecified) | -10
25 | CCCC1=NCCN1Cc1coc(-c2cccc(OCC)c2)n1 | 2
26 | CCOc1ccc(-c2nc(CNC3C[C@H]4C[C@@H]([C@@H]3C)C4(C)C)co2)cc1 (stereo partly specified) | -5
27 | Brc1ccc(-c2nc(CNCCCn3ccnc3)co2)cc1 | 56
28 | COc1cc(CN(C)Cc2coc(-c3cccc4ccccc34)n2)cc(OC)c1OC | -3
29 | Cc1ccc(CCNCc2coc(-c3cccc(F)c3)n2)cc1 | -9
30 | CC(C)c1ccc(N/C(=N\O)c2cccnc2OCC(F)(F)F)cc1 | 1
31 | COc1cccc(Oc2ccc(/C(=N/O)NC3CC(C)CC(C)(C)C3)cn2)c1 (stereo unspecified) | 7
32 | Cc1ccc(-c2nc(CN3CCN(C/C=C/c4ccccc4)CC3)co2)cc1 | 8
33 | CC(C)Oc1ccccc1Oc1ncccc1/C(=N/O)NCC1CCCO1 (stereo unspecified) | -11
34 | CCCCN(C)Cc1coc(-c2cccs2)n1 | 15
35 | COc1ccccc1CNCc1coc(-c2ccc(Br)cc2)n1 | 3
36 | COc1ccc(-c2nc(CNC[C@@H]3CCCO3)co2)cc1 | 16
37 | COc1ccc(CN/C(=N\O)c2ccc(C)nc2Oc2ccc(C)cc2OC)cc1 | 24
38 | Cc1ccccc1NCc1coc(-c2ccco2)n1 | -2
39 | COc1ccc(CN/C(=N\O)c2cccnc2Oc2cc(Cl)ccc2Cl)cc1 | 5
40 | COc1ccc(NCc2coc(-c3cccc(F)c3)n2)cc1 | 14
41 | CN1CCCC1CCN/C(=N\O)c1cccnc1Oc1ccc(Cl)cc1 (stereo unspecified) | -1
42 | CCOc1ccccc1CNCc1coc(-c2cccs2)n1 | -4
43 | Cc1ccc(/C(=N/O)N(C)c2ccccc2)c(Oc2cccc(F)c2)n1 | 86
44 | COC(=O)C1CCN(/C(=N\O)c2cccnc2OCC(F)(F)F)CC1 | 12

Row | Compound | % inhibition [%]
45 | CC(NCc1coc(-c2cccc3ccccc23)n1)c1ccccc1 (stereo unspecified) | 26
46 | CC(C)(C)COc1ncccc1/C(=N/O)N1CCCCCC1 | 8
47 | CC(C)CN/C(=N\O)c1ccc(Oc2ccc3oc4ccccc4c3c2)nc1 | 11
48 | COc1ccc(CN/C(=N\O)c2cccnc2Oc2ccc(C)c3c2CCC3)cc1 | 9
49 | COC(=O)C1CCN(/C(=N\O)c2cccnc2Oc2ccccc2SC)CC1 | 18
50 | CCN(CC)Cc1coc(-c2cccc(OC)c2)n1 | 11
51 | Cc1ccc(C(C)C)c(Oc2cc(/C(=N/O)NCC3CCCCC3)ccn2)c1 | 27
52 | CCOc1ccc(Oc2cc(/C(=N/O)NC3CCc4ccccc43)ccn2)cc1 (stereo unspecified) | 29
53 | COc1ccc(CN/C(=N\O)c2ccc(C)nc2Oc2cccc3c2CCCC3)cc1 | 1
54 | C[C@H]1C(NCc2coc(-c3cccs3)n2)C[C@@H]2C[C@H]1C2(C)C (stereo partly specified) | 87
55 | CC(=O)c1ccc(N/C(=N\O)c2cccnc2Oc2ccccc2OCc2ccccc2)cc1 | -2
56 | Cc1cc(C)cc(Oc2ccc(/C(=N/O)NC3CCCC3)cn2)c1 | 98
57 | CC(C)N/C(=N\O)c1cccnc1Oc1ccccc1OCc1ccccc1 | -14
58 | COc1ccc(Oc2nc(C)ccc2/C(=N/O)NC2CC2)cc1 | 4
59 | CSc1ccc(Oc2cc(/C(=N/O)NC3CCc4ccccc43)ccn2)cc1 (stereo unspecified) | 9
60 | Cc1cc(C)n(/C(=N\O)c2ccnc(Oc3cccc4c3CCCC4)c2)n1 | 57
61 | COc1ccc(Oc2nc(C)ccc2/C(N)=N/O)cc1 | 9
62 | Cc1nccn1/C(=N\O)c1ccnc(Oc2cccc3cnccc23)c1 | 14
63 | Cc1cc(C)cc(Oc2ccc(/C(=N/O)N3CCN(C4CCCC4)CC3)cn2)c1 | 0
64 | CC1CN(Cc2coc(-c3ccc(C(F)(F)F)cc3)n2)CC(C)O1 (stereo unspecified) | 12
65 | CCCCN(CCCC)CCCNCc1coc(-c2ccco2)n1 | 20
66 | Cc1ccc(/C(=N/O)NCc2c(F)cccc2F)c(OCc2ccc(C(C)C)cc2)n1 | 16

Row | Compound | % inhibition [%]
67 | Cc1ccc(/C(=N/O)NCc2ccco2)c(Oc2ccc(F)cc2)n1 | 22
68 | CCOc1ccccc1-c1nc(CN(CC)C2CCN(Cc3ccccc3)C2)co1 (stereo unspecified) | -5
69 | COc1cccc(Oc2ccc(/C(=N/O)NCC3CCCCC3)cn2)c1 | 87
70 | Cc1ccc(Oc2nc(C)ccc2/C(=N/O)N2CCC3CCCCC3C2)c(C)c1 (stereo unspecified) | 10
71 | COc1ccc(Oc2cc(/C(=N/O)NCC(C)C)ccn2)cc1 | 93
72 | COc1ccccc1Oc1ncccc1/C(=N/O)NCc1ccco1 | 27
73 | CC1CC(N/C(=N\O)c2ccnc(Oc3cc(Cl)ccc3Cl)c2)CC(C)(C)C1 (stereo unspecified) | 9
74 | O/N=C(/c1ccc(Oc2cccc3cccnc23)nc1)n1ccnc1 | -3
75 | O/N=C(\NC1CCCCC1)c1cccnc1Oc1ccc2ccccc2c1 | 99
76 | CC1CCC(N/C(=N\O)c2cccnc2Oc2c(F)cccc2F)CC1 (stereo unspecified) | 99
77 | CSc1ccc(Oc2cc(/C(=N/O)NCC3CCCO3)ccn2)cc1 (stereo unspecified) | 6
78 | NCCc1cn(Cc2coc(-c3cccs3)n2)c2ccccc12 | -15
79 | COc1cccc(CN/C(=N\O)c2cccnc2Oc2c(F)cccc2F)c1 | 17
80 | CCCc1nccn1Cc1coc(-c2ccc(Cl)cc2Cl)n1 | 50
81 | Cc1ccc(/C(N)=N/O)c(Oc2cccc(C(C)C)c2)n1 | 57
82 | COc1ccc(CNCc2coc(-c3ccc(C(F)(F)F)cc3)n2)c(OC)c1 | 11
83 | CC(=O)c1ccc(N2CCN(Cc3coc(-c4ccc(F)cc4)n3)CC2)cc1 | -5
84 | CCOc1ccccc1-c1nc(CN2CCC3(CC2)OCCO3)co1 | 1
85 | CN(Cc1coc(-c2ccccc2Cl)n1)CC1OCCO1 | 8
86 | Cc1ccc(Oc2ccc(/C(=N/O)NCc3cccs3)cn2)c(C)c1 | 21
87 | O/N=C(/c1cccnc1Oc1ccccc1F)N1CCCCC1 | 23
88 | CN1CCCC1CCNCc1coc(-c2ccccc2Br)n1 (stereo unspecified) | 57

Row | Compound | % inhibition [%]
89 | CCCCN(CCC#N)Cc1coc(-c2ccc(C)cc2)n1 | -2
90 | Cc1ccc(/C(=N/O)N(C)Cc2ccco2)c(Oc2cccc3c2CCCC3)n1 | -8
91 | COc1cc(-c2nc(CNC[C@@H]3CC[C@H]4C[C@@H]3C4(C)C)co2)cc(OC)c1OC | 11
92 | CCCCN(CCC#N)Cc1coc(-c2ccc(O)cc2)n1 | -26
93 | COc1ccc(CN/C(=N\O)c2ccc(Oc3cccc(OC)c3)nc2)cc1 | 10
94 | CCN(Cc1ccncc1)Cc1coc(-c2cccc3ccccc23)n1 | 27
95 | O/N=C(/c1ccc(Oc2cccc3c2CCCC3)nc1)N1CCSCC1 | 21
96 | CCCN/C(=N\O)c1ccc(C)nc1Oc1ccc(SC)c(C)c1 | 11
97 | COc1cc(-c2nc(CN3CCCc4ccccc43)co2)cc(OC)c1OC | 6
98 | O/N=C(\NCCN1CCOCC1)c1cccnc1Oc1ccc2c(c1)CCCC2 | 8
99 | CSc1ccc(Oc2nc(C)ccc2/C(=N/O)NCC2CC2)cc1C | 14
100 | CCOc1ccccc1CN/C(=N\O)c1ccc(C)nc1Oc1ccc(F)cc1 | 20
101 | FC(F)(F)c1ccc(-c2nc(Cn3ccnc3-c3ccccc3)co2)cc1 | -8
102 | CCc1ccc(Oc2ncccc2/C(=N/O)NCc2ccccc2)cc1 | 99
103 | Cc1ccccc1-c1nc(CN(C)C2CCN(C)CC2)co1 | 28
104 | COc1ccccc1CN/C(=N\O)c1cccnc1Oc1cccc2ccccc12 | 0
105 | Cc1cc(C)cc(Oc2nc(C)ccc2/C(=N/O)Nc2ccc(C(C)C)cc2)c1 | 0
106 | CCOc1ccccc1-c1nc(CNC2C[C@@H]3C[C@H]([C@H]2C)C3(C)C)co1 (stereo partly specified) | 101
